# Bioassay records as filed in PubChem.
# PLK1 PBD block = blocks phosphopeptide binding to human PLK1 polo-box domain | 2.8% of 360,000 active | P53350 | Plk1 PBD binding of FITC phosphopeptide, fluorescence polarization | Potency, µM, for inactives: max response, negative = inhibition, actives largely listed as inhibitors; also: potency is read from the fitted curve at half-maximal effect; series mostly up to about 57 µM; % is scaled to controls: 0 for no effect and ±100 for the full control effect; nearly all actives have a fitted effect of over 65% in size
# G9a block = G9a (human) methyltransferase inhibition. Q96KQ7. G9a H3K9 monomethylation, AlphaScreen, 2 h. Potency, µM (series often up to 102 µM), for the others: at the top dose activity, negative = inhibition, most hits filed as inhibitors. 8.8% of 350,000 active. AID 504332; also: potency is read from the fitted curve at half-maximal effect; % is scaled to controls: 0 for no effect and ±100 for the full control effect; nearly all actives have a fitted effect of over 75% in size
#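 G9a (20 nM) was preincubated 15 min with compound, then reacted 2 h at room temperature with 500 nM biotin-H3K9 peptide and 20 µM SAM. Monomethyl-H3K9 detected by AlphaScreen using anti-H3K9me1 antibody.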
# BAZ2B block = BAZ2B (human) inhibition. Q9UIF8. AlphaScreen BAZ2B-H3K14Ac peptide displacement. Potency, µM (highest dose often 114 µM), without a hit: at the top dose activity change, negative = inhibition, most hits filed as inhibitors. 4.4% of 360,000 active. AID 504333; also: potency is read from the fitted curve at half-maximal effect; % is scaled to controls: 0 for no effect and ±100 for the full control effect; nearly all actives have a fitted effect of over 60% in size
# Target sequence (Q9UIF8 whole entry, looked up): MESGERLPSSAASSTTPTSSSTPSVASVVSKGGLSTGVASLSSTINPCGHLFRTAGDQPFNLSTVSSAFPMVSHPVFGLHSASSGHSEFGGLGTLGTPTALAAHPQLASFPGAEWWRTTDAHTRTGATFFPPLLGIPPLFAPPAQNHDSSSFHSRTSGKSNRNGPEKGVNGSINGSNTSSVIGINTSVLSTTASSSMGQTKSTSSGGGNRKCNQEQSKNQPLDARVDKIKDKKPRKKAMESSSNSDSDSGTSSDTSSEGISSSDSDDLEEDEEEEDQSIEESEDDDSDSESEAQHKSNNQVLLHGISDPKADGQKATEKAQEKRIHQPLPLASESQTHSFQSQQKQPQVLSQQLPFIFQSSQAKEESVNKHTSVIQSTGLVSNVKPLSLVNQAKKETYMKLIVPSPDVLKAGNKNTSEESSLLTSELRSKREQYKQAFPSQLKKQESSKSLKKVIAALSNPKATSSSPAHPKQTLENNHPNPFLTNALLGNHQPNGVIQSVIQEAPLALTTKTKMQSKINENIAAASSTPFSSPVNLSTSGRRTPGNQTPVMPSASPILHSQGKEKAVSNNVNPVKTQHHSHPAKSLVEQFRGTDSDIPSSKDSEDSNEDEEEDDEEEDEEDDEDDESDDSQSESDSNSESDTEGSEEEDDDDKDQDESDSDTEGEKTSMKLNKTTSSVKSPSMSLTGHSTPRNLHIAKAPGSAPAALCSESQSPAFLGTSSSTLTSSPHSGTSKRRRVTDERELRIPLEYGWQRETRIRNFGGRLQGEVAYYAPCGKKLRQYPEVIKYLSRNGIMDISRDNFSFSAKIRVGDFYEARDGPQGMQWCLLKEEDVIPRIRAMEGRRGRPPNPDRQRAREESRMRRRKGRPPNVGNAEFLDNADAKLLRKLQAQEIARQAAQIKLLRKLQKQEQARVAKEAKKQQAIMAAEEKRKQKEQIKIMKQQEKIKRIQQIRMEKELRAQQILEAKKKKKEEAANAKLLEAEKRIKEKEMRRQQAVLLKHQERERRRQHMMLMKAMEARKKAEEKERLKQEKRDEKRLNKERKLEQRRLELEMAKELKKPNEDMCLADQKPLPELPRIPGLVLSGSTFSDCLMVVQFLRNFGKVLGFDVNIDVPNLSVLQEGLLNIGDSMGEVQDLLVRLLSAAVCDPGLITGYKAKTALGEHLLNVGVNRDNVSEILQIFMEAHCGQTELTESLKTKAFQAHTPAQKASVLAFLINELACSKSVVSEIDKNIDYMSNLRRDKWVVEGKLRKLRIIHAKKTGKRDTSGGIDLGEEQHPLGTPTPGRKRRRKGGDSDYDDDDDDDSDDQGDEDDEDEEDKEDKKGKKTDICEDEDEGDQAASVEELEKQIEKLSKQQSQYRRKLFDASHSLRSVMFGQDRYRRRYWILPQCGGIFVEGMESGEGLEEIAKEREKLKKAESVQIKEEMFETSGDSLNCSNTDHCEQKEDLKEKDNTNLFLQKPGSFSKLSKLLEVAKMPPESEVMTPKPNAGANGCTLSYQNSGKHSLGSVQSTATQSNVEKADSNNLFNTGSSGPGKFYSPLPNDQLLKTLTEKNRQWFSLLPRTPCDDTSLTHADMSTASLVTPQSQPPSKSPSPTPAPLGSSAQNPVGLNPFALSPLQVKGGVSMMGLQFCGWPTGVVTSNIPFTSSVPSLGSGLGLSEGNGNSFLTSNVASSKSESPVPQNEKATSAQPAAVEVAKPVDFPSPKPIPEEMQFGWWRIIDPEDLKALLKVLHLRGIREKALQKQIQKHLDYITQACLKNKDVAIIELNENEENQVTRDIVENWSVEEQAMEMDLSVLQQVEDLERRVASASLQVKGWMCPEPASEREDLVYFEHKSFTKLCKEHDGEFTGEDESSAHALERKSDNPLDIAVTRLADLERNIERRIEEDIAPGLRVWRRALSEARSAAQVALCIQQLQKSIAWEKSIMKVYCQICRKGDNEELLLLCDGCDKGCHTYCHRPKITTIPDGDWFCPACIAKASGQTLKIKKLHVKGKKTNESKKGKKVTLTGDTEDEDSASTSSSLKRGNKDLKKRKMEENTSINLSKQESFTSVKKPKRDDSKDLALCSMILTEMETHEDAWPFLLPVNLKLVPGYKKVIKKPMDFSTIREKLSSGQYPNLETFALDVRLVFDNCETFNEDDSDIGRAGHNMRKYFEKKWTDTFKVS
#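 BAZ2B 50 nM plus b-H3(5-23)K14Ac 50 nM, PBS pH 7.4/0.01% Tween-20, 30 min RT; compound added (max 110 uM), 30 min RT; streptavidin donor/Ni-chelate acceptor beads 10 ug/mL final, 20 min dark; AlphaScreen read.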
# JMJD2A Tudor = JMJD2A Tudor domain (human) inhibition | Potency, µM (doses to about 114 µM), for the others: at the highest dose activity change, negative = inhibition, actives largely listed as inhibitors | AlphaScreen JMJD2A-Tudor / H3K4me3 peptide binding | 4.4% of 390,000 active | O75164; also: potency is read from the fitted curve at half-maximal effect; % is scaled to controls: 0 for no effect and ±100 for the full control effect; nearly all actives have a fitted effect of over 50% in size
# PI5P4K alpha inh = inhibitors of human PI5P4K alpha; P48426; PI5P4Kalpha enzyme, ADP-Glo luminescence, 60 min; hits give low values; max response, %; 1.2% of 330,000 active; AID 652105; active = max response of -50% or lower; inconclusive = between -30% and -50%; inactive = -30% or higher; also: value at the top dose of about 77 µM; % is scaled to controls: 0 for no effect and ±100 for the full control effect
#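 qHTS, 1536-well: enzyme/substrate mix, compound by pin tool, 5 microM ATP final; RT 60 min; ADP-Glo reagents 1 (45 min) then 2 (30 min); luminescence.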
# HP1b chromo inh = HP1-beta chromodomain-methylated histone interaction inhibition. AlphaScreen HP1-beta / biotin-H3K9me3 peptide binding. Potency, µM (top dose mostly 114 µM), inactives show top-dose activity change, negative = inhibition, actives largely listed as inhibitors. 0.56% of 390,000 active. AID 540317; also: potency is read from the fitted curve at half-maximal effect; nearly all actives have a fitted effect of over 70% in size
#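 HP1-beta protein (50 nM final) preincubated 30 min at room temperature with biotinylated H3(1-18)K9me3 peptide (50 nM) in PBS pH 7.4, 0.01% Tween-20, then compound added for 30 min. AlphaScreen streptavidin donor/nickel chelate acceptor beads (10 ug/mL final), 30 min dark, luminescence read.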
# The depositor's hits bear a star; ? = inconclusive; . = not tested or not shown; [ ] = remark or other dose. Sampled rows, rich in hits. Any-hit rate of the full collection: about 12%. Unless noted, calls follow the shape of the dose curve; as a rule, active = well fitted curve in the direction sought with a large enough effect; inconclusive = small, poorly fitted or top-dose-only effect, or another doubt; inactive = no such curve, though single readings can be large; an effect the other way counts as inactive or inconclusive.
SMILES,PLK1 PBD block,G9a block,BAZ2B block,JMJD2A Tudor,PI5P4K alpha inh,HP1b chromo inh
Cc1ccc(CSc2nnc(SCC(=O)N/N=C/C=C/c3ccccc3[N+](=O)[O-])s2)cc1,-5%,-3%[59 µM],-28%,-28%,-17,14%
FC(F)Oc1ccc(/C=N/c2c(-c3ccc(OC(F)F)cc3)nc3n2CCS3)cc1,-12%,?,?,50µM*,-7,?
N#Cc1nc(Cc2ccccc2)oc1N1CCN(c2ccccc2)CC1,-9%,?,10µM*,28µM*,.,14µM*
COc1ccc(-c2nc3c(n2O)CCc2c-3no[n+]2[O-])cc1,?,50µM*,-32%,-11%[11.4 µM],-16,-4%
CCN1CCN(c2ccc(S(=O)(=O)N3CCCCC3)cc2NC(=O)Cc2ccccc2)CC1,-5%,6.3µM*,-8%,?,1,-8%
CC(C)CC1(C2CCCC2)NC(=O)NC1=O (stereo not drawn),-1%,.,.,-13%,6,12%[57 µM]
Fc1ccc2[nH]c3c(N4CCN(c5ccccc5)CC4)ncnc3c2c1,-2%,?,40µM*,?,2,-10%
COc1ccc(NC(=O)CSc2nccn2-c2cccc(OC)c2)cc1,-5%,?,?,?,-4,-19%
O=C(Nc1nnc(-c2ccco2)o1)c1ccc([N+](=O)[O-])s1,-15%,45µM*,?,?,-18,8%
COc1ccccc1CNC(=O)COc1ccccc1C(=O)c1cnn(-c2ccccc2)c1,2%,?,-6%,-20%,5,36%
COc1ccc(N2CCN(Cc3nc4c(c(=O)[nH]c(=O)n4C)n3Cc3ccccc3C)CC2)cc1,.,28µM*,-23%,-4%,.,19%
C/C(=N/NC(=O)c1ccc(C)s1)c1cccnc1,-17%,?,-29%,35µM*,5,24%
CCCCCc1c(O)nc(SCC(=O)NCC2CCCO2)[nH]c1=O (stereo not drawn),27µM*,?,-3%,-12%[11.4 µM],-22,-3%
Cc1cc2c(c(/C=C/C(=O)c3ccccc3)c1)OC1(C=C2)Oc2ccccc2C(=O)N1C (stereo not drawn),-8%,50µM*,?,-33%,4,16%
Cc1ccc(Nc2nc(-c3sc(NC(=O)c4ccc([N+](=O)[O-])cc4)nc3C)cs2)cc1,.,.,45µM*,.,.,.
CCc1ccc2occ(CC(=O)N(Cc3ccc(N(C)C)cc3)C3CCS(=O)(=O)C3)c2c1 (stereo not drawn),.,13µM*,20µM*,40µM*,.,?
Cc1cc(C)c(C)c(S(=O)(=O)N2CCN(C(=O)c3cc(S(=O)(=O)N4CCOCC4)ccc3F)CC2)c1C,-5%,.,.,-13%,1,23%
Cc1ccc(OCC(O)Cn2c3ccccc3c3ccccc32)cc1 (stereo not drawn),1%,72%,3%,17%,.,64%
O=S(=O)(Nc1cc(F)ccc1F)c1ccc2[nH]c3c(c2c1)CCCCC3,.,?,40µM*,?,.,-26%
Cc1ccc(NC(=O)Cn2c(O)c(N=NC(N)=O)c3ccccc32)cc1,-1%,3%,-22%,-9%,-1,12%
CC(C)c1ccccc1NC(=O)CNCCc1ccc(C(F)(F)F)cc1,-14%,-9%[12.7 µM],45µM*,14µM*,8,?
CCC1(c2ccccc2)NC(=S)N(c2ccc(C)c(C)c2)N1 (stereo not drawn),-14%,7.9µM*,?,?,-16,17%
COc1ccc(OC)c2sc(NC(=O)C(C)C)nc12,-8%,-42%[59 µM],-9%,-14%,6,14%
CCOc1cc(C(=O)NCc2ccc(C)cc2)ccc1OCC(=O)N1CCOCC1,-6%,9%,.,2%,-15,12%
C#CCOCCOCCOCCNc1nc(N2CCN(C(=O)[C@H](CCCCN)n3cc([C@@H](N)CC(C)C)nn3)CC2)nc(N2CCN(C(=O)[C@H](CCCCN)n3cc([C@@H](N)CC(C)C)nn3)CC2)n1,-6%,?,?,-35%,-13,26%
